In PubChem BioAssay AID488890 (Southern Research Specialized Biocontainment Screening …, 2010):
The whole screen tested about 320,000 compounds, of which about 1,300 (0.41%) were called active. Another 3% or so got no clear call; they are omitted. No rule for the calls is given here. A selection follows. Measured potencies and affinities stand elsewhere.

assay: growth inhibition of non-replicating M. tuberculosis (AID 488890); details: Mycobacterium tuberculosis non-replicating, at 25 µM, stronger effect = higher value;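 also: plate controls were DMSO cells for no effect and high antibiotic wells for full effect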

Which inhibition does the source give for `O=C(Nc1ccccc1)c1cccc2c(Br)cccc12` here?
Its inhibition is -8.76%.

Which inhibition does the source give for `CCc1ccc(/C(C)=N/NC(=O)c2ccccn2)cc1` here?
The inhibition was 27%.

Which inhibition does the source give for `Cc1ccc(N=CC2=C(O)CC(c3ccccc3Cl)CC2=O)cc1` (stereo not given) here?
The inhibition was 2.23%.

With `O=C(Nc1ccc(Br)cc1F)c1sccc1-n1cccc1` as the compound, how does the inhibition read?
The inhibition was 0.35%.

With `COc1ccccc1C(=O)Nc1c2c(nn1-c1ccc([N+](=O)[O-])cc1)CS(=O)(=O)C2` as the compound, how does the inhibition read?
The inhibition was -26.7%.

Which inhibition does the source give for `CC(=O)Oc1ccc([C@@H]2COc3c(ccc4c3C=CC(C)(C)O4)C2)c(OC(C)=O)c1` here?
Its inhibition is -2.73%.

With `COc1cc(/C=C2\C(=N)N3N=CSC3=NC2=O)cc(Br)c1OC(=O)c1ccco1` as the compound, how does the inhibition read?
The inhibition was -3.1%.

Which inhibition does the source give for `CC1=CC2=NC(=O)/C(=C/c3cccs3)C(=N)N2O1` here?
The inhibition was -5.09%.

With `COc1cc(/C=C2/C(=N)N3OC(C)=CC3=NC2=O)ccc1OCCOc1ccc(C)cc1` as the compound, how does the inhibition read?
The inhibition was -6.61%.

For `CC(=O)Nc1ccc(OCCOc2ccc(/C=C3/C(=N)N4C=CSC4=NC3=O)cc2)cc1`, which inhibition is on record?
Its inhibition is 2.76%.

With `O=C1CN(C(=O)c2cccc(Br)c2)c2ccccc2N1` as the compound, how does the inhibition read?
The inhibition was -8.78%.

With `Cc1nnc(NC(=O)CCC(=O)N2CCN(CCOc3cccc4ccccc34)CC2)s1` as the compound, how does the inhibition read?
The inhibition was 16.7%.

For `CCCCOC(=O)Nc1cc(C(=O)OC)ccc1C(=O)OC`, which inhibition is on record?
Its inhibition is 18.2%.

With `N#Cc1ccc(OCC(=O)Nc2nc(-c3ccncc3)cs2)cc1` as the compound, how does the inhibition read?
Its inhibition is 10%.

Which inhibition does the source give for `Cc1c([N+](=O)[O-])c([N+](=O)[O-])nn1CC(=O)NCc1cccnc1` here?
The inhibition was 6.05%.

With `Cn1c(=O)c2c(SCCN3CCOCC3)nc(C3CCCC3)nc2n(C)c1=O` as the compound, how does the inhibition read?
Its inhibition is 19.1%.

With `CCOc1ccc(C(=O)N/N=C/c2cc([N+](=O)[O-])cs2)cc1` as the compound, how does the inhibition read?
The inhibition was 69.5%.

With `COc1cc(C(=O)N/N=C/c2ccsc2C)cc(OC)c1OC` as the compound, how does the inhibition read?
The inhibition was 0.65%.

Which inhibition does the source give for `COc1ccc(CC(=O)OCc2cc(=O)n3cc(Br)ccc3n2)cc1OC` here?
The inhibition was 13.9%.

With `CCOc1ccc(CC(=O)OCc2cc(=O)n3cc(Br)ccc3n2)cc1` as the compound, how does the inhibition read?
The inhibition was 50.5%.

Which inhibition does the source give for `O=C(OCc1nnc(-c2ccccc2)o1)c1ccccc1` here?
The inhibition was 73.8%.

For `CCOC(=O)c1cccc(COC(=O)c2cccc(-c3nnc(-c4ccccc4)o3)c2)c1`, which inhibition is on record?
Its inhibition is 18.4%.

With `O=C(OCc1nnc(-c2ccccc2)o1)c1cccnc1Cl` as the compound, how does the inhibition read?
Its inhibition is 6.83%.

Which inhibition does the source give for `Cc1onc(-c2ccccc2)c1C(=O)OCc1nnc(-c2ccc([N+](=O)[O-])cc2)o1` here?
The inhibition was 48%.

With `O=C(OCc1nnc(-c2ccccc2)o1)c1ccc([N+](=O)[O-])o1` as the compound, how does the inhibition read?
The inhibition was 64.9%.

With `CC(=O)OCc1nc2ccccc2s1` as the compound, how does the inhibition read?
Its inhibition is -0.84%.

Which inhibition does the source give for `CCOC(=O)c1ccc(Cn2c(-c3ccccc3)nnc2-c2ccccc2)o1` here?
Its inhibition is 11.2%.

For `CCOC(=O)Nc1nc2ccccc2s1`, which inhibition is on record?
The inhibition was -2.43%.

With `Cc1cc(C(=O)CSc2nc3ccc(Cl)cc3[nH]2)c(C)n1Cc1ccco1` as the compound, how does the inhibition read?
The inhibition was 13.9%.

For `COc1ccc(CN2C(=O)c3cccnc3C2Nc2ccc(C)cc2)cc1` (stereo not given), which inhibition is on record?
Its inhibition is 27%.
